Most compounds without a hit are left out; they make up all but 9% or so of the library.
ALDH1A1 inh: inhibitors of human aldehyde dehydrogenase 1A1; Purified ALDH1A1, NADH fluorescence, propionaldehyde substrate; Potency, µM (series often up to 75.3 µM), for the others: at the top dose activity, negative = inhibition, usual class: inhibitors; actives 7.3% (n = 220,000); AID 1030;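 further: potency means the concentration at half of the fitted maximal effect; plate controls were no enzyme wells and a reference inhibitor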
IMPase inh: cell-permeable inhibitors of inositol monophosphatase (IMPase). CHO-M1 cells, IP1 accumulation, HTRF TR-FRET ratio. inhibition (IP1 accumulation), % at 46.1 µM. 120,000 tested, under 10 active. AID 901; active means well fitted curve in the direction sought with a large enough effect in the signal ratio, not every such curve was filed as active; inconclusive means small, poorly fitted or top-dose-only effect, or a change in a side signal; inactive means no such curve, though single readings can be large or run the other way; the % refers to the signal ratio;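 further: cells stimulated with carbachol in lithium chloride buffer; plate controls were DMSO basal wells for no effect and reference inhibitor wells for full effect; higher means more IMPase inhibition seen as more IP1 and lower FRET ratio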
Target sequence (P97697 whole entry, looked up): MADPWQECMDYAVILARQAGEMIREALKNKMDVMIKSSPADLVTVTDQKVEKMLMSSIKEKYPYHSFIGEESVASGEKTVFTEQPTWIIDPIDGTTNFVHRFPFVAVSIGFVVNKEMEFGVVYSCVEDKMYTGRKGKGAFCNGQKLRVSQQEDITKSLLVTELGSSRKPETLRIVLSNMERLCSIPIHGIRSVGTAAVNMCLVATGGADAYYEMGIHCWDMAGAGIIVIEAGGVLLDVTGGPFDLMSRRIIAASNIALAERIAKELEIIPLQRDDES
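Carbachol-driven Gq signalling in CHO-M1 cells (2000/well) generates IP1. Compounds that block IMPase raise IP1 and so reduce the FRET signal from Eu-anti-IP1 and d2-IP1 after a 10 min room-temperature lysis.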
HPGD block: HPGD (human) dehydrogenase inhibition; purified HPGD, NADH fluorescence kinetic, PGE2 substrate; Potency, µM, for inactives: at the top dose activity change, negative = inhibition, most hits filed as inhibitors; actives 4.3% (n = 150,000); further: potency means the concentration at half of the fitted maximal effect
Target sequence (P15428 whole entry, looked up): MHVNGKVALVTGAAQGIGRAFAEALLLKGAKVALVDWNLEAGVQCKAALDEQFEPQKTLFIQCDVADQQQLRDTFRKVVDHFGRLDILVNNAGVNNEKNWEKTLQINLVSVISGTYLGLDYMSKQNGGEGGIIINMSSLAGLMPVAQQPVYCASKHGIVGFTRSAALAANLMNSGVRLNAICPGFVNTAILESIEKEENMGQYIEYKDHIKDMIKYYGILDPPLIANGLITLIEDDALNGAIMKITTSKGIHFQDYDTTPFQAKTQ
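NADH formation kinetics: reaction with 30 uM PGE2 and 1 mM NAD+ (final), 20 nM enzyme, Tris-HCl pH 8 with Tween 20, after 15 min compound preincubation at room temperature. Fluorescence change, last versus first of five reads.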
* hit, by the source's call; ? = inconclusive; / = no result given; ! = not confirmed by another sample; [ ] = dose if it differs, or a comment. Unless noted, the call rests on the fitted dose curve; in most records, active means well fitted inhibition curve with a large enough effect (not every such curve was filed as active); inconclusive means small, poorly fitted or top-dose-only effect, or another doubt; inactive means no such curve, though single readings can be large or run the other way. Unless noted, on the % scale 0 is the no-effect control and ±100 the full control effect.

SMILES | ALDH1A1 inh | IMPase inh | HPGD block
COC(=O)[C@@H]1CC[C@H](C)[C@@H](c2ccc(C)cc2)N1C(=O)c1ccc(/C=N\O[C@@H](C)CN2CCCCc3nc(C)c(C)cc32)cc1 | 14%[13.5 µM] | / | /
O=C(NNc1ccc([N+](=O)[O-])cc1)C1C2CCCCC21 (stereo unspecified) | 25µM* | / | -8%
CCCCN(C(=O)CCC(=O)O)C1CC(=O)N(c2ccc(OCCC)cc2)C1=O (stereo unspecified) | 13% | 7 | -12%
CCCCn1c(SCC(=O)NCc2ccco2)nnc1-c1ccoc1C | -12% | 4 | -8%
CCOC(=O)c1sc(N(Cc2ccccc2)C(=O)COC(=O)c2cnccn2)nc1C | -11% | / | /
O=C(CSc1nnc(-c2ccccc2)o1)N1CCc2ccccc2C1 | -9% | 3 | ?
Cc1nnc(NC(=O)Cc2cccs2)s1 | -2% | -4 | -2%
O=C(O)CCCCCNc1ccc2nsnc2c1[N+](=O)[O-] | -5% | 7 | 28µM*
Cc1ccc(S(=O)(=O)N2CCSC2)cc1C | 1% | 7 | -7%
C=C(C)COc1ccc(-c2[nH]ncc2-c2ccccc2OC)c(O)c1 | 25µM* | 12 | -23%
CC(C)COC(=O)NCC12C=CC(O1)C1C(=O)N(c3ccc(Cl)cc3)C(=O)C12 (stereo unspecified) | 0.56µM* | -1 | 18µM*
Cc1ccc(SCC(=O)N2CCOCC2)cc1 | 0% | -5 | -14%
COc1ccc(C(=O)COC(=O)c2ccc(NC(C)=O)cc2)cc1[N+](=O)[O-] | ? | -2 | ?
COc1c(Cl)ccc(Cl)c1C(=O)O | ? | / | -23%
O=C(COC(=O)c1ccc([N+](=O)[O-])o1)Nc1cccc(S(=O)(=O)N2CCCCC2)c1 | 11µM* | / | /
Cc1ccc(S(=O)(=O)OCCc2ccccc2)cc1 | -3% | / | -13%
CCCCC1=C([O-])C2N=CC=CC2=[N+](c2ccccn2)C1=O (stereo unspecified) | 6% | / | -7%
COc1ccc(CN2CCC(CO)(Cc3ccccc3C(F)(F)F)CC2)c(F)c1 | 5% | / | /
COC(=O)c1ccc2c(c1O)C(=O)c1ccccc1C2=O | 11% | 0 | -17%
COc1ccc(-c2ccc(=O)n(CC(=O)Nc3ccc(C(=O)NC4CC4)cc3)n2)cc1OC | 6% | 10 | 16µM*
Cc1cccc(CNc2nc(-c3ccc(C(=O)N(C)C)cc3)nc3ccccc23)c1 | -8% | / | 25µM*
COP(=O)(OC)C(Nc1ccc(C)cc1)c1ccc([N+](=O)[O-])cc1 (stereo unspecified) | ? | / | -3%
CCCCC/C=C\C[C@@H](O)/C=C/C=C\CCC(=O)O | -3% | / | -2%
COC(=O)c1cc(C(=O)OC)cc(N2C(=O)CC(NNC(=O)c3ccccc3Br)C2=O)c1 (stereo unspecified) | -16% | 2 | -12%
COc1ccc(S(=O)(=O)N(C)CC(=O)NCc2ccco2)cc1 | 35µM* | -4 | -19%
SMILES | ALDH1A1 inh | IMPase inh | HPGD block
CN(C)c1ccc(/C=N/NC(=O)c2nonc2N)cc1[N+](=O)[O-] | 2µM* | / | /
CC(=O)N/C(=C\c1ccccc1)C(=O)OCC(=O)N1CCCCCC1 | 11µM* | 1 | /
Cc1ccc(NNC(=O)c2ccc(Cl)cc2)nn1 | -7% | / | /
O=S(=O)(Nc1ccc(S(=O)(=O)Nc2ccccc2)cc1)c1ccccc1 | ? | -2 | -4%
Cc1csc(Sc2nc3c(c(=O)[nH]c(=O)n3C)n2Cc2ccccc2Cl)n1 | ? | -5 | /
Cc1cc(NC(=O)CSc2nnc(-c3ccoc3C)n2N)no1 | -5% | 3 | -2%
CN(C1CCCCC1)S(=O)(=O)c1ccc2c(c1)c(=O)c(C(=O)NCCCN1CCCC1)cn2C | 5% | 4 | -5%
COc1ccc(S(=O)(=O)NC(CC(=O)NCCc2ccc(OC)c(OC)c2)C(C)C)cc1 (stereo unspecified) | 1% | / | /
CCOc1cc(CNc2ncn[nH]2)ccc1OCC(=O)NC(C)(C)C | 6% | / | /
CCOc1ccc(-c2ncnn2-c2sc3c(c2C#N)CCCCC3)cc1 | / | -15 | /
CCNC(=O)NC(=O)C(C)Oc1ccc(Br)cc1Br (stereo unspecified) | 7% | / | /
CCn1c(SCC(=O)N(C)C2CCS(=O)(=O)C2)nnc1-c1ccccc1 (stereo unspecified) | 2% | / | /
CCc1ccc(/C=C/C(=O)c2ccc(N3CCOCC3)cc2)cc1 | -6% | 9 | -15%
N#CC1=C(N)NC(SCc2ccccc2)=C(C#N)C12CCCCC2 | 13µM* | 6 | -27%
CCOC(=O)CNC(=O)N1CCCC(CNS(=O)(=O)c2cccs2)C1 (stereo unspecified) | -7% | / | /
CCOC(=O)C1CCN(c2c(NCc3ccc(C(=O)NC(C)CC)cc3)c(=O)c2=O)CC1 (stereo unspecified) | ? | -7 | 5µM*
CC(=O)Nc1ccccc1-c1nc2ccc(C(=O)N3CCN(c4cc(C)ccc4C)CC3)cc2[nH]c1=O | -13% | 7 | -17%
NS(=O)(=O)c1ccc(NC(=S)NCc2ccco2)cc1 | 6.3µM* | / | /
Cc1ccc(-n2c(CCC(=O)O)ccc2-c2cccs2)cc1Cl | / | 2 | /
C=CCc1cc(C)ccc1OCCn1ccnc1 | ? | 3 | -5%
Cc1ccc(NC(=O)COC(=O)Cn2cnc3ccccc32)cc1S(=O)(=O)N(C)C | 14µM* | / | -2%
O=C(C1CC1)N1CCN(C(c2ccccc2)c2ccccc2)CC1 | 1.1µM* | 7 | -6%
COc1ccc(/C=C2\N=C(c3c(-c4ccccc4)noc3C)OC2=O)cc1OC | 7% | 6 | 0%
COc1cc(CN2CCN(c3ccccc3F)CC2)c([N+](=O)[O-])cc1OC | 28µM* | / | 7%
O=C(c1ccc(CNc2c(N3CCCC3)c(=O)c2=O)cc1)N1CCc2ccccc2C1 | 10% | 6 | 3.5µM*
SMILES | ALDH1A1 inh | IMPase inh | HPGD block
CCc1ccc(NCCC(=O)c2ccc(Cl)cc2)cc1 | 1.6µM* | 4 | -7%
COc1cc(/C=C(\NC(C)=O)C(=O)Nc2cccc(O)c2)ccc1OC(C)=O | 0.089µM* | / | -13%
CCCNC(=O)C(Cc1ccccc1)NS(=O)(=O)c1ccc2c(c1)CCC(=O)N2 (stereo unspecified) | -13% | -8 | 5%
COc1cc(NC(=O)c2cn(C3CCCC3)c(=O)c3c2c2ccccc2n3C)cc(OC)c1OC | / | 5 | /
COc1ccc2cnn(Cc3ccccc3)c(=O)c2c1OC | 3.5µM* | -3 | /
CCNC(=O)Nc1cc2nc(C)n(Cc3ccc(Br)cc3)c2nc1C | -3% | 5 | -16%
CCC(C)(C)C | 3% | / | -19%
COC(=O)c1cc(C#N)c(N2CC(C)OC(C)C2)nc1C (stereo unspecified) | -11% | / | /
O=C(Nc1ccc(S(=O)(=O)N2CCc3ccccc32)cc1)c1ccco1 | 25µM* | 3 | -19%
O=C(NC1CCCC1)C1CCCN1C(=O)Oc1ccccc1 (stereo unspecified) | 7% | / | /
CN=c1scc(-c2cccs2)n1/N=C/c1ccc(O)c(O)c1O | 6.3µM* | 0 | 5µM*
O=c1c2cccnc2[nH]c(=S)n1Cc1ccccc1 | 6% | 5 | -12%

Source: PubChem BioAssay (National Center for Advancing Translational Sciences (NCATS))
